Source: PubChem BioAssay (NCATS)
Values joined by “and” are separate entries in the source; they are usually repeats but may differ in a detail not shown here. Equal entries are not always repeated. Inconclusive results are not listed. A call without a number means that no potency is given here. Active and inactive are the calls of the source. Unless noted, the call rests on the fitted dose curve; in most records, active means well fitted curve in the direction sought with a large enough effect; inconclusive means small, poorly fitted or top-dose-only effect, or another doubt; inactive means no such curve, though single readings can be large; an effect the other way counts as inactive or inconclusive.

Legend:
[1] = qHTS for Inhibitors of the Functional Ribonucleoprotein Complex (vRNP) of Lassa (LASV) Arenavirus: Viability assay - alamar blue signal for LASV Primary Screen (AID 1347083; calls by dose curve; tested in HEK293 reporter line; further: nearly all actives have a fitted effect of over 80% in size)
[2] = target: Nucleoprotein (Lymphocytic choriomeningitis virus (strain Armstrong)) (UniProt P09992); test: qHTS for Inhibitors of the Functional Ribonucleoprotein Complex (vRNP) of Lymphocytic Choriomeningitis Arenaviruses (LCMV): LCMV Primary Screen - GLuc reporter signal (AID 1347086; calls by dose curve; further: nearly all actives have a fitted effect of over 70% in size)
Nucleoprotein (Lymphocytic choriomeningitis virus (strain Armstrong)), sequence (P09992 whole entry, looked up): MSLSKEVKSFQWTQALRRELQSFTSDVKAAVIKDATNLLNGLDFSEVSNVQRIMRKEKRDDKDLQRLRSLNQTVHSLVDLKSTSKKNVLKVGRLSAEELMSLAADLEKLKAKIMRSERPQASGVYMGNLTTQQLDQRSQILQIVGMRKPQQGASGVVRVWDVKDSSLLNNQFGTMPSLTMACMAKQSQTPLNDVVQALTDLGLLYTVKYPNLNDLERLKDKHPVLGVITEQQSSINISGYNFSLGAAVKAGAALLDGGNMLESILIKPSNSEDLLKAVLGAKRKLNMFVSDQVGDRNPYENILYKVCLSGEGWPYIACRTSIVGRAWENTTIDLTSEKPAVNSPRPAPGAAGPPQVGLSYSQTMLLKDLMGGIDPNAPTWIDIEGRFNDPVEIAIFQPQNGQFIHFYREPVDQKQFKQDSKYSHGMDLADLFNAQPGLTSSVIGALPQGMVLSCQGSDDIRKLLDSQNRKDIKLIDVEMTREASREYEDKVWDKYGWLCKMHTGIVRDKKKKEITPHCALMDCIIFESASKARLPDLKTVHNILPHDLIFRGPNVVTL

[3] = qHTS of pediatric cancer cell lines to identify multiple opportunities for drug repurposing: Primary screen for TC32 cells (AID 1347089); further: nearly all actives have a fitted effect of over 60% in size
In short: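 TC32 cells, 500-1,000/well in growth medium, compound-treated 48 h at 37 °C; viability from CellTiter-Glo luminescence. Primary screen: MIPE 11-point (0.78 nM–46 µM final), NPC 8-point (0.59 nM–46 µM final); confirmatory at 11-point dilutions.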

[4] = qHTS of pediatric cancer cell lines to identify multiple opportunities for drug repurposing: Primary screen for DAOY cells (AID 1347090); further: nearly all actives have a fitted effect of over 55% in size
In short: (§1)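 Cell viability, CellTiter-Glo luminescence; 500-1,000 cells/well, 8- or 11-point titration, 48 h compound exposure at 37 degrees C, 5% CO2. Controls: DMSO neutral, bortezomib 2.3 µM final as positive.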

[5] = qHTS of pediatric cancer cell lines to identify multiple opportunities for drug repurposing: Primary screen for SJ-GBM2 cells (AID 1347091)
In short: as §1

[6] = qHTS of pediatric cancer cell lines to identify multiple opportunities for drug repurposing: Primary screen for A673 cells (AID 1347092); further: nearly all actives have a fitted effect of over 45% in size
In short: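 A673 cells (500-1,000 cells/well) were treated 48 hours at 37 degrees C with compounds at 11-point (0.78 nM to 46 µM) or 8-point (0.59 nM to 46 µM) dilutions. Viability read by CellTiter-Glo luminescence; concentration-response curves fitted.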

[7] = qHTS of pediatric cancer cell lines to identify multiple opportunities for drug repurposing: Primary screen for SK-N-MC cells (AID 1347093)
In short: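 Metabolically active cells were quantified by ATP-dependent luminescence (CellTiter-Glo, 15 min at room temperature) following 48 h treatment. Cells had been plated at 500-1,000 per well and settled for 5 h beforehand.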

[8] = qHTS of pediatric cancer cell lines to identify multiple opportunities for drug repurposing: Primary screen for NB-EBc1 cells (AID 1347095)
In short: (§2)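 Cells plated at 500-1,000/well in growth medium, compounds added after 5 h. MIPE tested at 11 points (from 0.78 nM), NPC at 8 points (from 0.59 nM). CellTiter-Glo luminescence after 48 h; concentration-response curves from primary screen.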

[9] = qHTS of pediatric cancer cell lines to identify multiple opportunities for drug repurposing: Primary screen for BT-37 cells (AID 1347094)
In short: as §2

[10] = qHTS for Inhibitors of the Functional Ribonucleoprotein Complex (vRNP) of Lymphocytic Choriomeningitis Arenaviruses (LCMV): Viability assay - alamar blue signal for LCMV Primary Screen (AID 1347085; calls by dose curve; tested in HEK293 reporter line; further: nearly all actives have a fitted effect of over 80% in size)
Potency means the concentration at half of the fitted maximal effect.

## COc1cc2nccc(Oc3ccc(NC(=O)C4(C(=O)Nc5ccc(F)cc5)CC4)cc3)c2cc1OC
[1]
  Potency: 27.3 µM (active)
[2]
  Potency: inactive

## CC(C)C[C@H](NC(=O)CNC(=O)c1cc(Cl)ccc1Cl)B(O)O
[1]
  Potency: 1.53 µM (active)
[2]
  Potency: 3.06 µM (active)

## CC(=O)N(C)c1cccc(-c2ccnc3c(C(=O)c4cccs4)cnn23)c1
[1]
  Potency: inactive
[2]
  Potency: inactive
[3]
  Potency: inactive
[4]
  Potency: inactive
[5]
  Potency: inactive
[6]
  Potency: inactive
[7]
  Potency: inactive
[8]
  Potency: inactive

## CCOC(=O)c1c(C(C#N)=CN)c2ccc(Cl)c(Cl)c2n1C
[1]
  Potency: 10.9 µM (active)
[2]
  Potency: inactive
[3]
  Potency: inactive
[6]
  Potency: inactive
[7]
  Potency: 18.7 µM (active)

## C[C@](O)(COc1ccc(C#N)cc1)C(=O)Nc1ccc(C#N)c(C(F)(F)F)c1
[1]
  Potency: 38.5 µM (active)
[3]
  Potency: inactive

## O=[N+]([O-])c1cc([N+](=O)[O-])c2ccccc2c1
[1]
  Potency: inactive
[2]
  Potency: inactive
[3]
  Potency: inactive
[4]
  Potency: inactive
[5]
  Potency: inactive
[6]
  Potency: inactive
[7]
  Potency: 10.9 µM (active)

## Cc1cc2c(F)c(Oc3ncnn4cc(OC[C@@H](C)O)c(C)c34)ccc2[nH]1
[1]
  Potency: 24.3 µM (active)
[2]
  Potency: 13.7 µM (active)

## CC(C)(C)c1cc(C=C(C#N)C#N)cc(Br)c1O
[1]
  Potency: inactive
[3]
  Potency: inactive
[5]
  Potency: 2.64 µM (active)
[8]
  Potency: 4.69 µM (active)

## C=CCC1=C(C)C(OC(=O)C2C(C=C(C)C)C2(C)C)CC1=O (stereo not given)
[1]
  Potency: inactive
[3]
  Potency: inactive
[5]
  Potency: 30.6 µM (active)
[6]
  Potency: 48.6 µM (active)
[8]
  Potency: 68.6 µM (active)

## CC=C(C)C(=O)O[C@H]1C(C)=C2[C@@H]3OC(=O)[C@@](C)(O)[C@@]3(O)[C@@H](OC(=O)CCC)C[C@](C)(OC(C)=O)[C@@H]2[C@@H]1OC(=O)CCCCCCC
[1]
  Potency: 0.769 µM (active)
[4]
  Potency: 0.469 µM (active)
[5]
  Potency: 0.0418 µM (active)
[6]
  Potency: 0.0235 µM (active)
[7]
  Potency: 0.0187 µM (active)
[9]
  Potency: 0.0172 µM (active)
[8]
  Potency: 0.118 µM (active)

## CC[C@@]1(O)C(=O)OCc2c1cc1n(c2=O)Cc2cc3ccccc3nc2-1
[1]
  Potency: 193 nM (active) and 199 nM (active)
[2]
  Potency: inactive
[3]
  Potency: 0.0262 µM (active)
[4]
  Potency: 0.0469 µM (active)
[5]
  Potency: 0.0105 µM (active)
[6]
  Potency: 0.0235 µM (active)
[7]
  Potency: 0.0074 µM (active)
[9]
  Potency: 0.0137 µM (active)
[8]
  Potency: 0.0083 µM (active)

## Clc1ccc2ncc(-c3cccc(NC4CNC4)n3)n2c1
[1]
  Potency: 21.7 µM (active)
[2]
  Potency: inactive

## O=C(O)c1ccc(-c2cc3cccnc3c(-c3ccc4nonc4c3)n2)cc1
[1]
  Potency: inactive
[2]
  Potency: inactive

## C#CC1(O)CCC2C3CCC4=CC(=O)CCC4(C)C3CCC21C (stereo not given)
[1]
  Potency: inactive
[3]
  Potency: inactive
[4]
  Potency: inactive
[5]
  Potency: inactive
[6]
  Potency: inactive
[9]
  Potency: inactive

## O=C(C1CC1)N1CC[C@@H](Cn2c(-c3ccc(-c4ccc5occc5c4)cc3)nc3cnccc32)C1
[10]
  Potency: 10.9 µM (active)

## c1ccc2c(CCNc3ccc(Nc4ccncc4)cc3)c[nH]c2c1
[10]
  Potency: 17.2 µM (active)
[2]
  Potency: 21.7 µM (active)

## CNCc1ccc(-c2[nH]c3cc(F)cc4c3c2CCNC4=O)cc1
[10]
  Potency: inactive
[2]
  Potency: inactive

## COCCNCCCn1c(C(=O)CF)c(-c2ccc(C)cc2)c2c(N)ncnc21
[10]
  Potency: inactive
[2]
  Potency: inactive

## CCOc1ccn(-c2ccc(F)cc2)c(=O)c1C(=O)Nc1ccc(Oc2ccnc(N)c2Cl)c(F)c1
[10]
  Potency: inactive
[2]
  Potency: inactive

## Nc1ccc([N+](=O)[O-])cc1O
[10]
  Potency: inactive
[2]
  Potency: inactive

## COC(=O)c1ccc2c(C(=Nc3ccc(N(C)C(=O)CN4CCN(C)CC4)cc3)c3ccccc3)c(O)[nH]c2c1
[10]
  Potency: 27.3 µM (active)
[2]
  Potency: inactive

## CNc1nccc(-c2cccnc2Oc2cc(C(=O)Nc3cccc(C(F)(F)F)c3)ccc2C)n1
[10]
  Potency: inactive
[2]
  Potency: inactive

## Cc1cnc(Nc2ccc(OCCN3CCCC3)cc2)nc1Nc1cccc(S(=O)(=O)NC(C)(C)C)c1
[10]
  Potency: inactive
[2]
  Potency: inactive

## CN(C)C(=O)c1ccc(S(=O)(=O)c2ccc(NC(=O)[C@@](C)(O)C(F)(F)F)c(Cl)c2)cc1
[10]
  Potency: inactive

## Cc1cccc(-c2[nH]ncc2-c2ccc3ncccc3n2)n1
[10]
  Potency: inactive
[2]
  Potency: inactive

## COc1cc2nccc(Oc3ccc(NC(=O)Nc4cc(C)on4)c(Cl)c3)c2cc1OC
[10]
  Potency: 17.2 µM (active)

## C[C@@H](Oc1cc(-n2cnc3ccc(CN4CCN(C)CC4)cc32)sc1C(N)=O)c1ccccc1C(F)(F)F
[10]
  Potency: inactive
[2]
  Potency: inactive

## Cn1c(NCCN(CCO)CCCc2ccc([N+](=O)[O-])cc2)cc(=O)n(C)c1=O
[10]
  Potency: inactive
[2]
  Potency: inactive

## O=c1cc(N2CCOCC2)oc2c(-c3cccc4c3sc3ccccc34)cccc12
[10]
  Potency: inactive
[2]
  Potency: inactive
